Measured values: PubChem BioAssay (NCATS)
Several values for one entry are separate records, joined by “and”; a condition that tells them apart may be missing. Equal entries are not always repeated. Results filed as inconclusive are left out. Activity calls are given as the source filed them. Unless noted, the call rests on the fitted dose curve; in most records, active means well fitted curve in the direction sought with a large enough effect; inconclusive means small, poorly fitted or top-dose-only effect, or another doubt; inactive means no such curve, though single readings can be large; an effect the other way counts as inactive or inconclusive.

Assays:
[1] = Cell Viability - BJ (AID 421; calls by dose curve;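 further: potency means the concentration at half of the fitted maximal effect; cells exposed to compound for 40 hours at 37 °C before readout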); conditions: BJ fibroblast viability, qHTS
Procedure, shortened: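 Quantitative HTS: ATP depletion in BJ cells after 40 hr compound exposure in complete culture medium, detected with CellTiter-Glo; AC50 from standard Hill fits.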

[2] = Cell Viability - Jurkat (AID 426;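 active means dose-dependent loss of cell ATP signal giving a full or clear fitted curve, ranked by lower potency value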;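 further: potency means the concentration at half of the fitted maximal effect; cells exposed to compound for 40 hours at 37 °C before ATP read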); conditions: qHTS
Procedure, shortened: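 Cells of the human T-cell leukemia line Jurkat (E6-1) are seeded at 5000 per well, treated with compound across a concentration range for 40 hours at 37 °C, then lysed with CellTiter-Glo; luminescence reports ATP.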

[3] = Cell Viability - Hek293 (AID 427;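 active means compounds whose dose-response curve shows a full or clear partial loss of cell viability, called from curve shape rather than a numeric limit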;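 further: potency means the concentration at half of the fitted maximal effect; cells exposed to compound for 40 hours at 37 °C before reading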); conditions: qHTS
Procedure, shortened: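 AC50 values derive from Hill-modelled concentration-response of ATP-based luminescence, normalized between DMSO-only and 100 uM tamoxifen controls. Cells were exposed in complete culture medium for 40 hr at 37 °C before detection.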

[4] = Cell Viability - HepG2 (AID 433; calls by dose curve;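 further: potency means the concentration at half of the fitted maximal effect; potency for ATP loss meaning cytotoxicity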); conditions: qHTS
Procedure, shortened: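 Read-out is luciferase-based quantitation of cellular ATP as a measure of viable HepG2 cells after 40 h treatment at 37 °C. Signal decrease is scaled between DMSO-only and 100 uM tamoxifen controls, with AC50 fitted by the Hill equation.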

[5] = Cell Viability - MRC5 (AID 434; calls by dose curve;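 further: potency means the concentration at half of the fitted maximal effect; potency reflects cytotoxicity seen as loss of intracellular ATP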); conditions: MRC5 lung fibroblast viability, qHTS
Procedure, shortened: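 AC50 values come from Hill-equation fits of intracellular ATP loss, measured by CellTiter-Glo luminescence. Normal lung fibroblasts (MRC5) had 40 hr compound treatment at 37 C, normalized between DMSO and 100 uM tamoxifen.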

[6] = target: Mitogen-activated protein kinase 10 (Mus musculus) (UniProt Q61831); test: JNK3 AlphaScreen Assay (AID 530; active means well fitted curve in either direction with a large enough effect, not every such curve was filed as active;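 further: kinase came from lysate of stimulated human HepG2 cells; signal reports phosphorylation of biotinylated GST-cJun 1-79 at Ser73 with 10 µM ATP; on the % scale 0 is the no-effect control and ±100 the full control effect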); conditions: JNK3 lysate, c-Jun phosphorylation; series mostly up to 57.1 µM
Procedure, shortened: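 qHTS titrations with 15 min compound pre-incubation before adding ATP (10 uM final). Read-out: AlphaScreen of Ser73-phosphorylated biotin-GST-cJun using HepG2 lysate JNK3 activated by IL-1β and TNFα.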

[7] = Cell Viability - HUV-EC-C (AID 542); conditions: HUV-EC-C endothelial cell viability, qHTS; series mostly up to 92.2 µM; further: nearly all actives have a fitted effect of over 35% in size; further: potency means the concentration at half of the fitted maximal effect; on activity change, negative = cytotoxicity: on the % scale 0 is the no-effect control and ±100 the full control effect
Procedure, shortened: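 Cells were seeded at 1000 per well and incubated 5 hr at 37 °C before compound addition. After 40 hr at 37 °C, CellTiter-Glo reagent was added for 20 min and luminescence read. AC50 values came from Hill-equation modelling.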

[8] = Cell Viability - Renal Proximal Tubule (AID 545); conditions: renal proximal tubule cells viability, primary cells of rat origin; series mostly up to 91.7 µM;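 further: 0% = DMSO only and -100% = 100 µM tamoxifen; nearly all actives have a fitted effect of over 40% in size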
Procedure, shortened: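 Luminescent ATP signal (CellTiter-Glo) served as the viability read-out after 40 hr compound exposure of freshly isolated rat proximal tubule cells at 37 °C. Concentration-dependent ATP loss was fitted with the Hill equation to give AC50.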

[9] = Cell Viability - Mesenchymal (AID 546); conditions: mesenchymal cells viability, qHTS; at 91.7 µM (top of the series);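 further: cells exposed to compound for 40 hours before reading; 0% = DMSO only and -100% = 100 µM tamoxifen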
Procedure, shortened: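 CellTiter-Glo luminescence (intracellular ATP, 20 min room temperature) after 40 hr compound exposure at 37 °C of 1000 glomerulus-derived human kidney mesenchymal cells/well; AC50 values obtained by fitting qHTS concentration-response data to the Hill equation.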

[10] = Cell Viability - SK-N-SH (AID 435; calls by dose curve;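 further: potency means the concentration at half of the fitted maximal effect; compound exposure lasted 40 h at 37 °C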); conditions: SK-N-SH neuroblastoma cell viability qHTS
Procedure, shortened: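 Luminescent ATP signal served as the viability read-out after 40 hours of compound treatment of human neuroblastoma SK-N-SH cells. Concentration-response data, scaled between DMSO and 100 uM tamoxifen, gave AC50 values by standard Hill modeling.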

[11] = Cell Viability - N2a (AID 540); conditions: N2a mouse neuroblastoma cell viability; at 92.2 µM (top of the series);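 further: cells exposed to compound for 40 h at 37 °C; plate controls were DMSO alone for no effect and tamoxifen control for full effect; nearly all actives have a fitted effect of over 45% in size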
Procedure, shortened: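 Cytotoxicity was scored as loss of cellular ATP in N2a cells, a mouse neuroblastoma line. Compounds are applied in a qHTS concentration series for 40 hr at 37 °C.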

[12] = Cell Viability - NIH 3T3 (AID 541); conditions: NIH 3T3 cell viability, qHTS; series mostly up to 92.2 µM;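 further: plate controls were DMSO alone for no effect and tamoxifen positive control for full effect; nearly all actives have a fitted effect of over 25% in size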
Procedure, shortened: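 Cells seeded at 1000/well, rested 5 hr at 37 °C, then dosed and incubated 40 hr at 37 °C. CellTiter-Glo added, 20 min room temperature, luminescence read. AC50 by Hill fit.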

[13] = Cell Viability - H-4-II-E (AID 543); conditions: H-4-II-E rat hepatoma viability; series mostly up to 92.2 µM; further: nearly all actives have a fitted effect of over 35% in size; further: potency means the concentration at half of the fitted maximal effect
Procedure, shortened: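 Cells seeded at 1500 per well and rested 5 hr; compounds added; 40 hr incubation at 37 °C; CellTiter-Glo added, 20 min at room temperature; luminescence read. Hill-equation fits gave AC50.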

[14] = Cell Viability - SH-SY5Y (AID 544); conditions: SH-SY5Y neuroblastoma cell viability; at 92.2 µM (top of the series);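 further: 0% = DMSO alone and -100% = 100 µM tamoxifen; nearly all actives have a fitted effect of over 55% in size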
Procedure, shortened: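 Cells were plated at 1500 per well and allowed 5 hr at 37 °C. Compounds were added across a concentration range and incubated 40 hr at 37 °C. CellTiter-Glo was added for 20 min at room temperature before luminescence reading.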

[15] = AP1 Signaling Pathway (AID 357; active means well fitted curve in either direction with a large enough effect, not every such curve was filed as active;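 further: ME-180 reporter cells stimulated with EGF at its EC50 level; on the % scale 0 is the no-effect control and ±100 the full control effect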); conditions: ME-180 AP-1-bla reporter, EGF-induced, beta-lactamase ratio, 5 h; series mostly up to 17.2 µM
Procedure, shortened: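 Cells are seeded overnight, exposed to compound titrations and an EC50 level of EGF for 5 hours at 37 °C, then loaded with CCF4 dye for 2.5 hours. Beta-lactamase activity under the AP-1 element is read as a blue/green ratio.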

[16] = Stat Signaling Pathway (AID 446; active means well fitted curve in either direction with a large enough effect, not every such curve was filed as active;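 further: ME-180 cervical cancer cells given 40 pM IL-6 alongside compound; SIE-controlled beta-lactamase reporter measured as 460/530 nm FRET emission ratio; on the % scale 0 is the no-effect control and ±100 the full control effect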); conditions: ME-180 (cervical carcinoma) SIE beta-lactamase reporter, IL-6 stimulated, 5 h; series mostly up to 17.2 µM
Procedure, shortened: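 Overnight-plated ME-180 cells bearing a STAT Inducible Element beta-lactamase reporter; 5 h co-exposure to compound and 40 pM IL-6; values normalized to 300 pM IL-6 and 125 nM JAK inhibitor controls.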

[17] = target: Glucocorticoid receptor (Homo sapiens) (UniProt P04150); test: GR-EFC Redistribution (AID 451; calls by dose curve; further: potency means the concentration at half of the fitted maximal effect); conditions: CHO-K1 GR-EFC translocation, beta-gal luminescence, 2 h
Chain of Glucocorticoid receptor (Homo sapiens) (P04150 whole entry, looked up, the tested form may be a part): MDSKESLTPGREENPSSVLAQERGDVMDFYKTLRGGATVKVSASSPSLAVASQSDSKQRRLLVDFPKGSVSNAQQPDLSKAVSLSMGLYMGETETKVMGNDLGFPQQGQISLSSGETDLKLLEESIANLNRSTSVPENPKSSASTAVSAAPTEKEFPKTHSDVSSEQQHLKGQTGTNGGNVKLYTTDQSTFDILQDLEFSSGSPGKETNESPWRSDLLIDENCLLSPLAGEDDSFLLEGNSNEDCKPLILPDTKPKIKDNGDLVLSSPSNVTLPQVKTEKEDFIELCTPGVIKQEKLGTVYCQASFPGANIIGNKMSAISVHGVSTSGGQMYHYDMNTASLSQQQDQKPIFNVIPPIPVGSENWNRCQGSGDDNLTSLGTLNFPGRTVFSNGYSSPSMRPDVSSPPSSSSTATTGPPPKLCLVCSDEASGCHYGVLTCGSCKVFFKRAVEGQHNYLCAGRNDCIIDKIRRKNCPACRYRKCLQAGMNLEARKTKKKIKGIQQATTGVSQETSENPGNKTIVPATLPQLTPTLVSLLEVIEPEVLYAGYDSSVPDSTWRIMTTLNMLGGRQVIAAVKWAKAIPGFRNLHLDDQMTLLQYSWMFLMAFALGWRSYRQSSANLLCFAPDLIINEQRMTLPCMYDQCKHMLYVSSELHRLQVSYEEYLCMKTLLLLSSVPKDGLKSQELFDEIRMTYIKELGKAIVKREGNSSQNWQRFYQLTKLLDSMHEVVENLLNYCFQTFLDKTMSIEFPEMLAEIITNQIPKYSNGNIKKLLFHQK
Procedure, shortened: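 Translocation of GR-ED fusion to nuclear EA restores b-gal, read by luminescence after 1 h room-temperature detection. Engineered CHO-K1 biosensor cells, 1,000/well, exposed 2 h at 37 C to titrations up to 46 uM final.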

O=CCCCC=O
active: Potency [2] 6.45 µM
inactive: Potency [1] > 92 µM | Potency [3] > 92 µM | Potency [4] > 92 µM | Potency [5] > 92 µM | outcome [6] | Potency [7] | outcome [8] | activity change, negative = cytotoxicity [9] -29.7%

CCOC(C)=O
inactive: Potency [1] > 92 µM | Potency [2] > 92 µM | Potency [3] > 92 µM | Potency [4] > 92 µM | Potency [5] > 92 µM | Potency [10] > 92 µM | outcome [6] | activity change, negative = cytotoxicity [11] 9.44% | outcome [12] | Potency [7] | Potency [13] | viability change, negative = cytotoxic [14] -3.69% | outcome [8] | activity change, negative = cytotoxicity [9] 10.1%

CCN(CC)Cc1cc(Nc2ccnc3cc(Cl)ccc23)ccc1O
inactive: outcome [15] | outcome [16] | Potency [17] > 20.6 µM | outcome [6]

IC(I)I
inactive: Potency [1] > 92 µM | Potency [2] > 92 µM | Potency [3] > 92 µM | Potency [4] > 92 µM | Potency [5] > 92 µM | Potency [10] > 92 µM | outcome [6] | activity change, negative = cytotoxicity [11] -10.4% | outcome [12] | Potency [7] | Potency [13] | viability change, negative = cytotoxic [14] -2.58% | outcome [8] | activity change, negative = cytotoxicity [9] 5.44%

CC(C)(C)NC(=O)[C@@H]1C[C@@H]2CCCC[C@@H]2CN1C[C@@H](O)[C@H](Cc1ccccc1)NC(=O)[C@H](CC(N)=O)NC(=O)c1ccc2ccccc2n1
inactive: outcome [6] | outcome [12]
active: Potency [2] 46.4 µM | Potency [4] 65.4 µM | Potency [7] 50.1 µM | Potency [13] 50.1 µM | viability change, negative = cytotoxic [14] -93.9% | activity change, negative = cytotoxicity [9] -97.1%

CCCCC/C=C\C/C=C\CCCCCCCC(=O)O
inactive: Potency [1] > 92 µM | Potency [2] > 92 µM | Potency [3] > 92 µM | Potency [4] > 92 µM | Potency [5] > 92 µM | Potency [10] > 92 µM | activity change, negative = cytotoxicity [11] -28.9% | outcome [12] | Potency [7] | Potency [13] | viability change, negative = cytotoxic [14] 0.00595% | outcome [8] | activity change, negative = cytotoxicity [9] 8.92%

CC(C)(C)C(=O)OCOC(=O)[C@@H]1N2C(=O)[C@@H](N=CN3CCCCCC3)[C@H]2SC1(C)C
inactive: outcome [15] | outcome [16] | outcome [6]

CC(O)CO (centres undefined)
inactive: Potency [1] > 92 µM | Potency [2] > 92 µM | Potency [3] > 92 µM | Potency [4] > 92 µM | Potency [5] > 92 µM | Potency [10] > 92 µM | outcome [6] | activity change, negative = cytotoxicity [11] -4.29% and -9.5% | outcome [12] | Potency [7] | Potency [13] | viability change, negative = cytotoxic [14] -13.2% and -4.54% | outcome [8] | activity change, negative = cytotoxicity [9] 1.55% and 7.01%
